Bioassay records: PubChem BioAssay, Sanford-Burnham Center for Chemical Genomics
A selection: hits, their analogues and other compounds. The true share with any hit is near 31%.
CYP2C19 inhib: blocks human cytochrome P450 2C19; CYP2C19 Supersomes, luciferin-H EGE luminescence, 30 min; inhibition, % at 5 µM; 21% of 96,000 active; AID 778;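 active = CYP2C19 inhibition above a set limit at 5 µM in the primary screen, cut at about 50% in these data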;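 also: plate controls were negative control wells for no effect and 2.5 mM tranylcypromine positive control for full effect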
CYP2C9 inh: blocks human cytochrome P450 2C9; 20% of 96,000 active; inhibition, % at 5 µM; AID 777; CYP2C9 Supersomes, luciferin-H conversion, luminescence; P11712;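 active = blocking of liver enzyme CYP2C9 beyond about 50% at 5 µM, limit read from the data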
Target sequence (P11712 whole entry, looked up): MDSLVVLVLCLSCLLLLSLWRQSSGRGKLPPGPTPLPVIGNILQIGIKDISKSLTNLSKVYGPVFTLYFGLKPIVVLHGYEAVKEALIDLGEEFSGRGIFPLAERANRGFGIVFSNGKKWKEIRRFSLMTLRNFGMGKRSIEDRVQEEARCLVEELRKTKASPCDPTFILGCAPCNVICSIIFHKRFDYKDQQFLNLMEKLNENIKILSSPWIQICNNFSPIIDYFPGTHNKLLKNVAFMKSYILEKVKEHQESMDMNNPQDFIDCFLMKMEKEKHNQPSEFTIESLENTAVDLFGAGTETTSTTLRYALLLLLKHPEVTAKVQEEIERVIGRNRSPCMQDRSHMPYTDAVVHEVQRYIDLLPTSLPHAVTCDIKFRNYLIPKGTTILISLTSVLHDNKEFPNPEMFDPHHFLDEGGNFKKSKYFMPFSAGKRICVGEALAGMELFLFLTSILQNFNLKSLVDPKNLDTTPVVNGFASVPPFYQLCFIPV
CYP2C9 act: increases human cytochrome P450 2C9 activity. 1.4% of 96,000 active. activation factor at 5 µM. recombinant CYP2C9, luciferin-H conversion, luminescence; stronger effect = higher value; factor 1 = untreated enzyme, 0 = blocked. AID 1024. P11712;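 active = activation factor of 2 or more for CYP2C9 at a 5 µM dose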;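 also: 0 = sulfaphenazole-blocked wells and 1 = vehicle-only wells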
PLAP activator: activators of human placental alkaline phosphatase; P05187; activation fold at 20 µM; purified PLAP enzyme, luminescent substrate read-out; stronger effect = higher value; AID 696; 1.2% of 96,000 active; in the data active = activation fold above about 2
CYP2C19 act: cytochrome P450 2C19 (human) activation; recombinant CYP2C19, luciferin-H EGE luminescence; stronger effect = higher value; 0 = fully inhibited enzyme, 1 = untreated enzyme; activation factor at 5 µM; 96,000 tested, under 10 active; AID 1025;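 active = activation factor of at least 2 at 5 µM in the primary screen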;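 also: 0 = wells with 2.5 mM tranylcypromine and 1 = vehicle-only wells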
An asterisk follows results filed as active.

SMILES | CYP2C19 inhib | CYP2C9 inh | CYP2C9 act | PLAP activator | CYP2C19 act
O=C(CCc1ccccc1)NC(NC(=S)Nc1ccc(Br)cc1)C(Cl)(Cl)Cl (configuration not stated) | 30 | 97* | 0 | 0.7 | 0.7
Cc1cccc(-n2ccnc2SCC(=O)Nc2cc(C)on2)c1 | 25 | 16 | 0.8 | 1.4 | 0.8
Cc1oc(-c2ccccc2F)nc1CS(=O)CC(=O)NCc1ccc2c(c1)OCO2 (configuration not stated) | 62* | 53* | 0.5 | 1.3 | 0.4
Cc1ccc(-c2nc3cccnc3s2)cc1NS(=O)(=O)c1ccc2c(c1)OCCO2 | -14 | 74* | 0.3 | 1.6 | 1.1
Cn1c(=NCC(O)COc2ccccc2)sc2ccccc21 (configuration not stated) | 95* | 44 | 0.6 | 1.5 | 0
Cc1nnc(Nc2ccc3c(c2)ncn3C)c2ccccc12 | 83* | 34 | 0.7 | 1.3 | 0.2
CN(C)S(=O)(=O)N1CCN(C(=O)N2CCOCC2)CC1 | -2 | 3 | 1 | 0.9 | 1
CCCNc1nc(NCC)nc(OC)n1 | 3 | -31 | 1.3 | 1.2 | 1
CC(C)N=C(NC#N)SCC(=O)NC(C)(C)C | 10 | 4 | 1 | 0.9 | 0.9
COc1cccc(-c2noc(C(C)n3nc(C)c([N+](=O)[O-])c3C)n2)c1 (configuration not stated) | 33 | 55* | 0.5 | 0.9 | 0.7
CSC1=NCCN1C(=O)Cc1ccc(Cl)cc1 | 57* | 27 | 0.7 | 1 | 0.4
CN(C)c1nc(-c2ccccc2)cc(C(F)(F)F)c1C#N | -16 | -12 | 1.1 | 1 | 1.2
CN(C)S(=O)(=O)n1ccnc1 | -6 | -4 | 1 | 0.9 | 1.1
CCN(CC)C(=O)CSc1nc2ccccc2c(=O)n1-c1ccccc1OC | 19 | 53* | 0.5 | 1.6 | 0.8
Cc1ccc2c(c1)[nH]c1c(N3CCN(Cc4ccc5c(c4)OCO5)CC3)ncnc12 | 82* | 93* | 0.1 | 1.8 | 0.2
COc1ccc(CNC(=O)CN(C(=O)CCC(=O)Nc2ccccn2)c2ccccc2OC)cc1 | 44 | 64* | 0.4 | 1.4 | 0.6
CC1CC(C)CN(S(=O)(=O)c2ccc(C(=O)Nc3sccc3C(N)=O)cc2)C1 (configuration not stated) | -19 | 29 | 0.7 | 1.1 | 1.2
Cn1c(SC/C=C/c2ccccc2)nnc1-c1cnccn1 | 23 | 5 | 0.9 | 0.9 | 0.8
CCOC(=O)N1CCN(c2cc3[nH]c(=S)[nH]c3cc2F)CC1 | 15 | -9 | 1.1 | 1.8 | 0.8
Cc1cc(C(=O)CSc2nc(N)cc(N)n2)c(C)n1CCc1ccc(F)cc1 | 76* | 53* | 0.5 | 1.1 | 0.2
Cc1cccc(-c2noc(CN(C(=O)c3c(-c4ccccc4Cl)noc3C)C(C)C)n2)c1 | 91* | 63* | 0.4 | 1.4 | 0.1
Cc1cccc(C)c1-n1nnnc1C1(Nc2ccccc2)CCCCC1 | 61* | 61* | 0.4 | 0.8 | 0.4
CCc1nnc(NC(=O)CN2CCN(C3CCCCC3)CC2)s1 | -12 | -9 | 1.1 | 1.1 | 1.1
CCCc1ccc(-c2cc(NC(=O)CSc3n[nH]c(N)n3)n(-c3ccccc3)n2)cc1 | 33 | 58* | 0.4 | 1.9 | 0.7
CC1C2C(c3ccccc3)N(C)C(=O)N(C)C2N(C)C(=O)N1C (configuration not stated) | -7 | -11 | 1.1 | 1 | 1.1
SMILES | CYP2C19 inhib | CYP2C9 inh | CYP2C9 act | PLAP activator | CYP2C19 act
c1csc(C2Nc3cccc4cccc(c34)N2)c1 | 43 | 12 | 0.9 | 0.8 | 0.6
Cc1ccc(N2C(=O)C3Sc4[nH]c(=O)sc4C(c4ccccc4)C3C2=O)cc1 (configuration not stated) | 37 | 43 | 0.6 | 0.7 | 0.6
O=C(Cc1ccccc1)n1nc(-c2ccco2)nc1SCc1ccccc1 | 68* | 30 | 0.7 | 1 | 0.3
CC(C)(C)OC(=O)NNC1CC(=O)N(c2ccccc2F)C1=O (configuration not stated) | 7 | 5 | 1 | 1 | 0.9
CC(NC(=O)Cn1cnc([N+](=O)[O-])n1)c1ccccc1 (configuration not stated) | 2 | 17 | 0.8 | 1 | 1
Cc1ccc(Cl)cc1N1CCN(C(=O)Cc2cn(C)c3ccccc23)CC1 | 53* | -26 | 1.3 | 2* | 0.5
Cc1nn(C)cc1C=NCCOCc1ccccc1 | -6 | -8 | 1.1 | 1 | 1.1
CCN(CC)C(=O)CSc1nnc(CCNC(=O)OC(C)(C)C)o1 | 28 | -4 | 1 | 1 | 0.7
CCOc1ccc(S(=O)(=O)N2CCN(C)CC2)c(C)c1C | 28 | -28 | 1.3 | 1.1 | 0.7
COc1ccc(C(=O)NCc2nnc(SCC(=O)Nc3cc(C)cc(C)c3)o2)cc1OC | 32 | -9 | 1.1 | 1.8 | 0.7
